Among the data in PubChem BioAssay (EPA / NIEHS) are AC50 and outcome values, retold here.

Inconclusive results are not listed. The source made the active and inactive calls. Rule for the calls, unless noted: active = hit-call score of the fitted dose curve at least 0.9, where 1 is the maximum; inconclusive = response in the unintended direction; inactive = score below 0.9.

Assay [1] has as its system SERPINA7 (gene 6906). The experiment in a line: CCTE_GLTED_hTBG: CCTE's human Thyroxine-binding Globulin (TBG) Inhibition Assay, Great Lakes Toxicology and Ecology Division (GLTED) Lab (AID 2284343).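 Note: active chemicals lower fluorescence versus DMSO baseline by displacing probe.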 The gist of the method: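 Cell-free displacement of the fluorescent probe ANSA from human thyroxine-binding globulin after 2 h exposure. Read-out at ex 380/em 475 nm; DMSO baseline.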

The nature of assay [2]: CCTE_Deisenroth_5AR_NBTE_donor: CCTE's 5alpha-reductase NanoBRET Target Engagement Assay […], Deisenroth Lab (AID 2284319; active = hit-call score of the fitted dose curve at least 0.9, where 1 is the maximum; inactive = score below 0.9). The note with it: actives raise or lower the signal. In outline:
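SRD5A2-NanoLuc, HEK293T, 20 h expression. Chemical 10 nM - 29.9 uM, 8 conc, duplicate; 3 h preincubation + 2 h testosterone tracer. Nano-Glo substrate plus extracellular NanoLuc inhibitor; donor lum 460 nm. DMSO baseline, bidirectional fit.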
(Bioluminescence resonance energy transfer reports proximity on the nanometre scale.)

The nature of assay [3]: CCTE_Deisenroth_5AR_NBTE_acceptor: CCTE's 5alpha-reductase NanoBRET Target Engagement Assay - Autofluorescence Screen, Deisenroth Lab (AID 2284321; active = hit-call score of the fitted dose curve at least 0.9, where 1 is the maximum; inactive = score below 0.9). Particulars: actives raise or lower the signal. In outline: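 Acceptor-channel fluorescence flags artifacts, with excitation fixed at 460 nm. Nominal 100 uM chemical samples were read in triplicate runs, and signal changes were fitted in both directions relative to DMSO.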

Assay [4] has as its system SRD5A2 (gene 6716). Put plainly: CCTE_Deisenroth_5AR_NBTE_ratio: CCTE's 5alpha-reductase NanoBRET Target Engagement Assay - Ratio, Deisenroth Lab (AID 2284322; active = hit-call score of the fitted dose curve at least 0.9, where 1 is the maximum; inactive = score below 0.9). Particulars: actives raise or lower the signal. The gist of the method:
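HEK293T cells transiently expressing an SRD5A2-NanoLuc fusion (20 h post-transfection) were exposed to test chemical (10 nM - 29.9 uM, 8 points) for 3 h, then testosterone tracer for a further 2 h. Acceptor/donor BRET ratio was fitted bidirectionally against DMSO baseline.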

A short description of assay [5]: TAMU_PeakParms_SingleDonor1434_Asystole: Texas A&M University (TAMU) 1.5-hr Human Induced Pluripotent Stem Cell (iPSC)-derived Cardiomyocytes Calcium (Ca+2) Flux Assay for Cardiotoxicity: Asystole (quiescence of beating) (AID 2284328). The gist of the method: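 Human iPSC-derived cardiomyocytes (donor 1434) were exposed to 0.2, 1, 10 and 100 uM compound in 0.5% DMSO for 90 min at 37C. Ca2+-dye fluorescence gave average peak frequency; POD is EC95, a 95% beat-rate drop versus DMSO.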

The test system of assay [6] is Brachyury (BRA) Protein Expression, Deisenroth Lab, TBXT (gene 6862). Put plainly: CCTE_Deisenroth_DEVTOX-GLR_legacy_Bra: (Legacy) CCTE's DevTox GLR-Endo Assay Evaluation of Brachyury (BRA) Protein Expression, Deisenroth Lab (AID 2284329; active = hit-call score of the fitted dose curve at least 0.9, where 1 is the maximum; inactive = score below 0.9). The gist of the method:
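High-content imaging of fixed RUES2-GLR cells after a 48-hour differentiation with two compound exposures yields percent cells whose Bra signal exceeds pluripotent control median by 5x BMAD; values are baseline-corrected to DMSO.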

Assay [7] can be described thus: CCTE_Deisenroth_DEVTOX-GLR_legacy_CellCount: (Legacy) Viability Assessment in CCTE's DevTox GLR-Endo Assay, Deisenroth Lab (AID 2284331; active = hit-call score of the fitted dose curve at least 0.9, where 1 is the maximum; inactive = score below 0.9). The note with it: actives raise or lower the signal. The gist of the method:
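Viability is taken from imaged nuclei counts in fixed RUES2-GLR cultures after 48 h of differentiation under two 24 h-spaced chemical exposures, 10 concentrations from 1 nM to 200 uM, gain or loss versus DMSO baseline.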

Assay [8] in a line: IUF_NPC1_cytotoxicity_72hr: Cytotoxicity Assessment at 72 hours in the Leibniz Research Institute for Environmental Medicine (IUF) Neural Progenitor Cell Proliferation Assay (NPC1) (AID 2284332).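 Note: rising LDH signal means more cytotoxicity.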 In outline: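 Cytotoxicity by LDH membrane-integrity assay on medium supernatants, fluorescence via resazurin reduction, after 3-day single exposure of primary hNPC spheres at 37C, pH 7.2-7.6 with growth factors. Fitted upward against baseline.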

In assay [9] the test system is SRY-box transcription factor 17 (SOX17) Protein Expression, Deisenroth Lab, SOX17 (gene 64321). The experiment in a line: CCTE_Deisenroth_DEVTOX-GLR_legacy_Sox17: (Legacy) CCTE's DevTox GLR-Endo Assay Evaluation of SRY-box transcription factor 17 (SOX17) Protein Expression, Deisenroth Lab (AID 2284341; active = hit-call score of the fitted dose curve at least 0.9, where 1 is the maximum; inactive = score below 0.9). The note with it: actives raise or lower the signal. In outline: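 Endoderm-differentiation readout in RUES2-GLR human pluripotent cells at 48 h, concentrations spanning 1 nM - 200 uM. Sox17-positive cells divided by total cell count; gain or loss relative to DMSO solvent control, n=4 experimental replicates.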

Assay [10] in a line: CCTE_Mundy_HCI_iCellGluta_NOG_NeuriteCount: CCTE's Neurite Outgrowth Assay in iCellGluta cells for Neurite Count, Mundy Lab (AID 2284342).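 Note: chemical exposure about 48 hours starting 2 hours after plating.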
In assay [11] the test system is SRY-box transcription factor 2 (SOX2) Protein Expression, Deisenroth Lab, SOX2 (gene 6657). The experiment in a line: CCTE_Deisenroth_DEVTOX-GLR_legacy_Sox2: (Legacy) CCTE's DevTox GLR-Endo Assay Evaluation of SRY-box transcription factor 2 (SOX2) Protein Expression, Deisenroth Lab (AID 2284346; active = hit-call score of the fitted dose curve at least 0.9, where 1 is the maximum; inactive = score below 0.9). The gist of the method: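 Two exposures, 24 h apart, during 48 h defined-media differentiation of seeded RUES2-GLR cells; nuclei-stained cells imaged. Sox2 positivity called at 5x BMAD above endoderm control median, DMSO median subtracted.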

Assay [12] concerns SRY-box transcription factor 17 (SOX17) Protein Expression, Deisenroth Lab, SOX17 (gene 64321). The experiment in a line: CCTE_Deisenroth_DEVTOX-GLR_Endo_SOX17: CCTE's DevTox GLR-Endo Assay Evaluation of SRY-box transcription factor 17 (SOX17) Protein Expression, Deisenroth Lab (AID 2284413; active = hit-call score of the fitted dose curve at least 0.9, where 1 is the maximum; inactive = score below 0.9). In outline: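 Fluorescent microscopy of a SOX17 reporter in RUES2-GLR pluripotent cells scored endoderm differentiation after 48 h and two 24-h-spaced exposures. Values are percent change in SOX17+ population against 0.2% DMSO, n=4 experimental replicates.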

The subject of assay [13] is Brachyury (BRA) Protein Expression, TBXT (gene 6862). Put plainly: CCTE_Deisenroth_DEVTOX-GLR_Endo_BRA: CCTE's DevTox GLR-Endo Assay Evaluation of Brachyury (BRA) Protein Expression, Deisenroth Lab (AID 2284417; active = hit-call score of the fitted dose curve at least 0.9, where 1 is the maximum; inactive = score below 0.9). The gist of the method:
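Read-out: BRA+ cell count divided by total cell count by high-content imaging (5 fields per well), expressed relative to 0.2% DMSO solvent control. RUES2-GLR cells dosed twice over a 48 h differentiation; concentrations 1 nM - 200 uM.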

Assay [14] can be described thus: VALA_TUBHUV_Antagonist_TubuleLength: VALA Sciences human Umbilical Vein Endothelial Tubule Formation (TUBHUV) Antagonism Assay (AID 2284325). The gist of the method: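 Tubule length was imaged via CD31 immunofluorescence after a further 3-day compound exposure in 10 ng/ml VEGF, following 3-day pre-culture of HUVEC with HDF at 1:3. Vehicle 0.1% DMSO; suramin (100 uM) inhibition control.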

Assay [15] in a line: VALA_TUBIPS_Antagonist_CellCount: Viability Assessment in the VALA Sciences human iPS-derived Endothelial Tubule Formation (TUBIPS) Antagonism Assay (AID 2284335).
A short description of assay [16]: VALA_MIGHUV1_ScratchOnly_WoundArea: VALA Sciences human Umbilical Vein Endothelial Cell Migration (MIGHUV) Assay, Area of Scratch Wound Inhibited Recovery (AID 2284336). The gist of the method: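 Wound area remaining after 24 h recovery imaged by Hoechst nuclear fluorescence in scratched HUVEC cultures, chemicals added within 30 min of scratching across a 6-point series. Gain of signal fitted against 0.1% DMSO; cytochalasin D positive control.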

Assay [17] is described as follows: VALA_TUBHUV_Agonist_TubuleLength: VALA Sciences human Umbilical Vein Endothelial Tubule Formation (TUBHUV) Agonism Assay (AID 2284337). The gist of the method: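 Tubule length quantified by CD31 immunofluorescence imaging after fixation. HUVEC-HDF co-cultures (1:3) pre-grown 3 days with 10 ng/ml VEGF, then dosed 3 days in VEGF medium; 0.1 % DMSO vehicle baseline.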

Assay [18] can be described thus: VALA_TUBIPS_Agonist_CellCount: Viability Assessment in the VALA Sciences human iPS-derived Endothelial Tubule Formation (TUBIPS) Agonism Assay (AID 2284338).
Assay [19] can be described thus: VALA_MIGHUV1_ScratchOnly_CellCount: Viability Assessment in the VALA Sciences human Umbilical Vein Endothelial Cell Migration (MIGHUV) Assay, Scratch Wound Inhibited Recovery (AID 2284327). The gist of the method: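 Hoechst-stained nuclei in the scratch wound were counted by high-content imaging after a 24 h recovery period. Scratched HUVEC monolayers received 6-point concentration series, triplicate, in 0.1% DMSO, fit against DMSO.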

In the case of `CCC(C)N(C)C(=O)c1cc2ccccc2c(-c2ccccc2Cl)n1` (stereo unspecified), the AC50 (in general, the concentration giving half of the maximal activity seen) in assay [1] is 38.1 µM (active).

Regarding `O=C(O)c1[nH]n(-c2ccc(S(=O)(=O)O)cc2)c(=O)c1N=Nc1ccc(S(=O)(=O)O)cc1`, the figures for the concentration at half-maximal activity (AC50) in assay [2], in assay [4] and in assay [1] were 35 µM (active), 57.5 µM (active) and 27.1 µM (active), respectively. The compound was classed as inactive in assay [3].

As to `CCc1nc(N)nc(N)c1-c1ccc(Cl)cc1`, in assay [5], the result was inactive.

Turning to `CCCCC(CC)COC(=O)CCCCCCCC(=O)OCC(CC)CCCC` (stereo unspecified), the compound was classed as inactive in [2], in assay [3] and in assay [4].

As to `CCCCCCCCCCCCCCOS(=O)(=O)O`, the outcome in assay [2] and in assay [3] was inactive. The AC50 was 26.1 µM (active) in assay [4] and 27.7 µM (active) in assay [1].

With `CC(=O)CC(c1ccccc1)c1c(O)c2ccccc2oc1=O` (stereo unspecified), the result in [6], in [7], in assay [8], in [9], in assay [10] and in [11] was inactive. Further, the half-maximal activity concentration (AC50) was 37.9 µM (active) in assay [1], 100 µM (active) in [12] and 1.45 pM (active) in [13].

Regarding `Nc1nc(Cl)nc2c1ncn2[C@H]1C[C@H](O)[C@@H](CO)O1`, the AC50 was 0.703 µM (active) in assay [14]; 0.956 µM (active) in [15]; 23.2 µM (active) in assay [16]; 15.2 µM (active) in assay [17]; 0.23 µM (active) in assay [18].

`CCN(CC)CCOc1ccc(C(=C(Cl)c2ccccc2)c2ccccc2)cc1`: the result in assay [2], in [3] and in [4] was inactive.

Turning to `COC(=O)[C@H]1[C@H]2C[C@@H]3c4[nH]c5cc(OC)ccc5c4CCN3C[C@H]2C[C@@H](OC(=O)c2cc(OC)c(OC)c(OC)c2)[C@@H]1OC`, the AC50 in assay [14] was 84.3 µM (active). Besides, the outcome in assay [19], in assay [5], in assay [15], in assay [16], in [17] and in assay [18] was inactive.

In the case of `Cc1ccc(C(C)(C)C)c(O)c1`, the AC50 in assay [1] is 26.7 µM (active).

Turning to `O=C1OC(c2ccc(O)cc2)(c2ccc(O)cc2)c2ccccc21`, the compound was classed as inactive in [2], in assay [3], in assay [15] and in assay [18]. Further, the AC50 was 50 µM (active) in assay [4], 50 µM (active) in assay [14], 75.4 µM (active) in assay [16] and 3.3 µM (active) in [1].
